Laboratory results as given in the OligoGym collection.
Also: reference of the scale not given here.

These sequences were tested against LCE2C (assay: pooled miR-30 sensor sort-seq; sequence = guide strand). Conditions: shRNA.
Sequence TCACTCTCACAGCAGTCGGGGC has a sensor-assay potency score (higher = more potent) of -1.13. TTCACTCTCACAGCAGTCGGGG was tested, and the sensor-assay potency score (higher = more potent) was -0.831. TCAGGGAGCAGCCACCAGCCCC was tested, and the sensor-assay potency score (higher = more potent) was -1.78. With AGCAAGAAGAGACTGCAGGGAA the sensor-assay potency score (higher = more potent) was -0.624. Work on ACACTTGGGAGGACACTTGGGA yielded a sensor-assay potency score (higher = more potent) of 0.0104. For CACAGCAAGAAGAGACTGCAGG, the sensor-assay potency score (higher = more potent) was -2.53. With TGGTGGCTCAGGGAGCAGCCAC the sensor-assay potency score (higher = more potent) was -2.45. Work on AGACTGCAGGGAAACATGGAGC yielded a sensor-assay potency score (higher = more potent) of -2.06. CTGCAGGGAAACATGGAGCTGG gave a sensor-assay potency score (higher = more potent) of -1.34.

Each sequence was assayed against LCN1 in the same assay as above. Conditions: shRNA.
Sequence TTGGCTTCCAGGTTGCCCCCTT has a sensor-assay potency score (higher = more potent) of -0.189. TTGTTCTTGGGGTCTCTGCCCA gave a sensor-assay potency score (higher = more potent) of -0.515. TCTCCGTGCTGAGTCCGCGGGC was tested, and the sensor-assay potency score (higher = more potent) was -0.925. With ATCCTGAATCTCCTCGTCTGAG the sensor-assay potency score (higher = more potent) was -1.24. Sequence TCCTGAATCTCCTCGTCTGAGG has a sensor-assay potency score (higher = more potent) of -2.03.
